Results filed as inconclusive are left out. A call without a number means that no potency is given here. Calls of active or inactive are those of the source. Unless noted, calls come from the whole dose curve.
Potency is the fitted concentration of half-maximal effect.

Chain of KiSS-1 receptor (Homo sapiens) (Q969F8 whole entry, looked up): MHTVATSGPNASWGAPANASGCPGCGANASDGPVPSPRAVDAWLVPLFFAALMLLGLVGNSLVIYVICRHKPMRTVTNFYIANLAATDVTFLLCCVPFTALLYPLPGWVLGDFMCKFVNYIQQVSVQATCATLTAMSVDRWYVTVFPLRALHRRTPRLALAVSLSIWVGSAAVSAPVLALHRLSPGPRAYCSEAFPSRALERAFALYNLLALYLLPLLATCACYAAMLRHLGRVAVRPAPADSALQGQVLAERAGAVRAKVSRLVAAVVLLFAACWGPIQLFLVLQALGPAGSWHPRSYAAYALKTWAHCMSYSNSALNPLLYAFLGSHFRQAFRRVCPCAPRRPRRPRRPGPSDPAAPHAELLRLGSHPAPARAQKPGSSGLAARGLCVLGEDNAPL
Chain of Gonadotropin-releasing hormone receptor (Homo sapiens) (P30968 whole entry, looked up): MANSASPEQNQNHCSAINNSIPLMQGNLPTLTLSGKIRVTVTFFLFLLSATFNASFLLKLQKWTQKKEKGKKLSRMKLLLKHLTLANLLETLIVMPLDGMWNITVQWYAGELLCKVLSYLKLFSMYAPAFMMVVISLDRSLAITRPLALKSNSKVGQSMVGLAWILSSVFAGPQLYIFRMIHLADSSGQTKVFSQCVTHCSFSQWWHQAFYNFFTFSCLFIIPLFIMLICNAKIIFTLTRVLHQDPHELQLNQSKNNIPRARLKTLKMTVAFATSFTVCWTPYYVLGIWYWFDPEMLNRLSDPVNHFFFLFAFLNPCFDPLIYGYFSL

System in the first assay: not listed separately
Description: Nuclear factor erythroid 2-related factor 2/antioxidant responsive element (Nrf2/ARE) small molecule agonists: luciferase reporter gene qHTS assay in human keratinocytes (AID 1919969). Note: nearly all actives have a fitted effect of over 35% in size. Particulars: KeratinoSens HaCaT ARE-luciferase, luminescence, 24 h; series mostly up to 92.4 µM.
Turning to `CNN`, the Potency entry is “inactive”.

In the case of `C=C1C[C@@H]2[C@H](CC[C@]3(C)C(=O)CC[C@@H]23)[C@@]2(C)C=CC(=O)C=C12`, the Potency was 29.8 µM (active).

On to `C=CCOC(C)=O`, for which the Potency entry is “inactive”.

On to `Cc1ccc(-c2c(Cl)nc(C#N)n2S(=O)(=O)N(C)C)cc1`, for which the Potency is 9.68 µM (active).

For the compound `FC(F)OC(F)(F)C(F)Cl` (stereo not given), the Potency result is “inactive”.

The next assay addresses Gonadotropin-releasing hormone receptor (Homo sapiens) (UniProt P30968). Briefly: Human gonadotropin-releasing hormone receptor (GnRHR) small molecule agonists, calcium flux assay in GnRHR-HEK293 cells (AID 1920063). Note: nearly all actives have a fitted effect of over 35% in size. Particulars: calcium flux fluorescence, agonist mode; series mostly up to 57.6 µM. A digest of the protocol:
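GnRHR-HEK293, 1500 cells/well, 18 h 37 C/5% CO2; Ca dye 1 h 37 C; cpd pinned (DMSO), agonist mode; kinetic FL 480/540, 3 min, 1 s reads; 15 conc, n=3.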
On to `C=COC(C)=O`, for which the Potency entry is “inactive”.

On to `CCCCCl`, for which the Potency result was “inactive”.

For `OC(c1ccc(F)cc1)(c1cncnc1)c1ccccc1Cl` (stereo not given), the Potency entry was “inactive”.

With `CCOC(=O)OC1=C(c2cc(C)ccc2C)C(=O)NC12CCC(OC)CC2` (stereo not given), the Potency result was “inactive”.

`NNCCO`: the Potency result is “inactive”.

Consider `C[N+]1(C)[C@@H]2CC[C@H]1CC(OC(=O)C(CO)c1ccccc1)C2` (stereo not given in full), for which the Potency entry is “inactive”.

Turning to `O=CC(Br)(Br)Br`, the Potency result is “inactive”.

As to `Nc1c(Br)cc(Br)c2c1C(=O)c1ccccc1C2=O`, the activity change was 1.8% [at 11.8 µM, stronger effect = higher value] (inactive).

For `O=S(=O)(Cl)c1ccccc1`, the Potency entry is “inactive”.

Take `Cc1nnc2n1-c1sc(CCC(=O)N3CCOCC3)cc1C(c1ccccc1Cl)=NC2`: the Potency entry is “inactive”.

Regarding `O=Cc1ccc2c(c1)OCO2`, the Potency entry was “inactive”.

Turning to `CCN(CC)C(=S)[S-].CCN(CC)C(=S)[S-].[Zn+2]`, the Potency is 9.69 µM (active).

As to `CC(Oc1cccc(Cl)c1)C(=O)O` (stereo not given), the Potency result was “inactive”.

Consider `N#CC(CCc1ccc(Cl)cc1)(Cn1cncn1)c1ccccc1` (stereo not given), for which the Potency entry is “inactive”.

On to `CCCSP(=S)(OCC)Oc1ccc(Cl)cc1Cl` (stereo not given), for which the Potency entry was “inactive”.

As to `CCC(CC)(CNC(=O)CCCO)c1cccc(OC)c1`, the Potency result was “inactive”.

`CC(C)(C)c1cc([N+](=O)[O-])cc([N+](=O)[O-])c1O`: the Potency was 38.8 µM (active).

On to `Cc1cnc2c(C(=O)O)c(Cl)ccc2c1`, for which the Potency entry was “inactive”.

For the compound `CC[C@H](C)[C@H]1O[C@]2(C=C[C@@H]1C)C[C@@H]1C[C@@H](C/C=C(\C)[C@@H](O[C@H]3C[C@H](OC)[C@@H](O[C@H]4C[C@H](OC)[C@@H](O)[C@H](C)O4)[C@H](C)O3)[C@@H](C)/C=C/C=C3\CO[C@@H]4[C@H](O)C(C)=C[C@@H](C(=O)O1)[C@]34O)O2`, the Potency entry is “inactive”.

For the compound `CC[C@@H](CO)NC(=O)[C@@H]1C=C2c3cccc4[nH]cc(c34)C[C@H]2N(C)C1`, the Potency result was “inactive”.

In the case of `CC(C)C(=O)Cl`, the Potency entry was “inactive”.

Take `CN(C)c1ccc(N)cc1`: the Potency entry is “inactive”.

As for `CCOc1ccc(C(C)(C)COCc2cccc(Oc3ccccc3)c2)cc1`, the Potency result is “inactive”.

With `O=[Se]=O`, the Potency entry is “inactive”.

With `CCOCn1c(-c2ccc(Cl)cc2)c(C#N)c(Br)c1C(F)(F)F`, the Potency entry was “inactive”.

For the compound `O=C(N[C@H]1N=C(c2ccccc2F)c2cccc3c2N(CC3)C1=O)c1cc2ccccc2[nH]1`, the Potency result was “inactive”.

Regarding `N#Cc1cc(I)c(O)c(I)c1`, the Potency entry was “inactive”.

As for `CCC1(C2=NCCN2)Cc2ccccc2O1` (stereo not given), the Potency entry is “inactive”.

Consider `ClSC(Cl)(Cl)Cl`, for which the Potency result is “inactive”.

With `CCOP(=S)(OCC)Oc1cc(C)nc(N(CC)CC)n1`, the Potency result was “inactive”.

For `Nc1ccc2c(c1)Cc1ccccc1-2`, the Potency entry is “inactive”.

As for `C[C@@H]1CC2=CC(=O)CC[C@@H]2[C@H]2CC[C@@]3(C)[C@@H](CC[C@]3(C)O)[C@@H]21`, the Potency entry was “inactive”.

Turning to `COC(=O)c1ccccc1S(=O)(=O)NC(=O)N(C)c1nc(C)nc(OC)n1`, the Potency entry was “inactive”.

For the compound `CC(Cc1ccccc1)NCc1ccccc1Cl` (stereo not given), the Potency result is “inactive”.

Consider `CC(C)(C)c1ccc(CSc2cnn(C(C)(C)C)c(=O)c2Cl)cc1`, for which the Potency entry is “inactive”.

For the compound `CNN`, the Potency entry was “inactive”.

As to `C=C1C[C@@H]2[C@H](CC[C@]3(C)C(=O)CC[C@@H]23)[C@@]2(C)C=CC(=O)C=C12`, the Potency result is “inactive”.

Consider `C=CCOC(C)=O`, for which the Potency entry was “inactive”.

For `Cc1ccc(-c2c(Cl)nc(C#N)n2S(=O)(=O)N(C)C)cc1`, the Potency entry was “inactive”.

In the case of `FC(F)OC(F)(F)C(F)Cl` (stereo not given), the Potency result was “inactive”.

Another assay deals with KiSS-1 receptor (Homo sapiens) (UniProt Q969F8). Briefly: Human kisspeptin (KISS1R) small molecule agonists, calcium flux assay in KISS1R-HEK293 cells (AID 1920064; active = well fitted activation curve with a large enough effect in the repeat runs). The following applies: KISS1R-HEK293, calcium flux fluorescence, agonist; series mostly up to 76.8 µM. In short, it runs like this:
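Stable human KISS1R HEK293 line; 18 h plating, 37 C/5% CO2; calcium dye 1 h 37 C; compound pin transfer; kinetic fluorescence Ex/Em 480/540, 3 min.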
`C=COC(C)=O`: the Potency entry was “inactive”.

For `CCCCCl`, the Potency entry was “inactive”.

Turning to `OC(c1ccc(F)cc1)(c1cncnc1)c1ccccc1Cl` (stereo not given), the Potency entry was “inactive”.

In the case of `CCOC(=O)OC1=C(c2cc(C)ccc2C)C(=O)NC12CCC(OC)CC2` (stereo not given), the Potency result was “inactive”.

With `NNCCO`, the Potency entry was “inactive”.

As to `C[N+]1(C)[C@@H]2CC[C@H]1CC(OC(=O)C(CO)c1ccccc1)C2` (stereo not given in full), the Potency result was “inactive”.

Turning to `O=CC(Br)(Br)Br`, the Potency entry is “inactive”.

Turning to `Nc1c(Br)cc(Br)c2c1C(=O)c1ccccc1C2=O`, the activation is 7.67% [at 15.8 µM] (inactive).

For the compound `O=S(=O)(Cl)c1ccccc1`, the Potency entry was “inactive”.

For `Cc1nnc2n1-c1sc(CCC(=O)N3CCOCC3)cc1C(c1ccccc1Cl)=NC2`, the Potency result was “inactive”.

For `O=Cc1ccc2c(c1)OCO2`, the Potency entry is “inactive”.

Take `CCN(CC)C(=S)[S-].CCN(CC)C(=S)[S-].[Zn+2]`: the Potency is 19.3 µM (active).

`CC(Oc1cccc(Cl)c1)C(=O)O` (stereo not given): the Potency result is “inactive”.

Take `N#CC(CCc1ccc(Cl)cc1)(Cn1cncn1)c1ccccc1` (stereo not given): the Potency entry is “inactive”.

Regarding `CCCSP(=S)(OCC)Oc1ccc(Cl)cc1Cl` (stereo not given), the Potency entry was “inactive”.

As for `CCC(CC)(CNC(=O)CCCO)c1cccc(OC)c1`, the Potency entry was “inactive”.

With `CC(C)(C)c1cc([N+](=O)[O-])cc([N+](=O)[O-])c1O`, the Potency result was “inactive”.

Turning to `Cc1cnc2c(C(=O)O)c(Cl)ccc2c1`, the Potency entry was “inactive”.

`CC[C@H](C)[C@H]1O[C@]2(C=C[C@@H]1C)C[C@@H]1C[C@@H](C/C=C(\C)[C@@H](O[C@H]3C[C@H](OC)[C@@H](O[C@H]4C[C@H](OC)[C@@H](O)[C@H](C)O4)[C@H](C)O3)[C@@H](C)/C=C/C=C3\CO[C@@H]4[C@H](O)C(C)=C[C@@H](C(=O)O1)[C@]34O)O2`: the Potency entry is “inactive”.

With `CC[C@@H](CO)NC(=O)[C@@H]1C=C2c3cccc4[nH]cc(c34)C[C@H]2N(C)C1`, the Potency entry was “inactive”.

Turning to `CC(C)C(=O)Cl`, the Potency entry is “inactive”.

For the compound `CN(C)c1ccc(N)cc1`, the Potency entry was “inactive”.

In the case of `CCOc1ccc(C(C)(C)COCc2cccc(Oc3ccccc3)c2)cc1`, the Potency result is “inactive”.

For the compound `O=[Se]=O`, the Potency result is “inactive”.

Consider `CCOCn1c(-c2ccc(Cl)cc2)c(C#N)c(Br)c1C(F)(F)F`, for which the Potency result was “inactive”.

For the compound `O=C(N[C@H]1N=C(c2ccccc2F)c2cccc3c2N(CC3)C1=O)c1cc2ccccc2[nH]1`, the Potency result was “inactive”.

With `N#Cc1cc(I)c(O)c(I)c1`, the Potency result was “inactive”.

As to `CCC1(C2=NCCN2)Cc2ccccc2O1` (stereo not given), the Potency result was “inactive”.

`ClSC(Cl)(Cl)Cl`: the Potency result was “inactive”.

As for `CCOP(=S)(OCC)Oc1cc(C)nc(N(CC)CC)n1`, the Potency result is “inactive”.

As to `Nc1ccc2c(c1)Cc1ccccc1-2`, the Potency result was “inactive”.

On to `C[C@@H]1CC2=CC(=O)CC[C@@H]2[C@H]2CC[C@@]3(C)[C@@H](CC[C@]3(C)O)[C@@H]21`, for which the Potency result is “inactive”.

Turning to `COC(=O)c1ccccc1S(=O)(=O)NC(=O)N(C)c1nc(C)nc(OC)n1`, the Potency entry was “inactive”.

Take `CC(Cc1ccccc1)NCc1ccccc1Cl` (stereo not given): the Potency entry was “inactive”.

As to `CC(C)(C)c1ccc(CSc2cnn(C(C)(C)C)c(=O)c2Cl)cc1`, the Potency result was “inactive”.

As for `CNN`, the Potency result was “inactive”.

Turning to `C=C1C[C@@H]2[C@H](CC[C@]3(C)C(=O)CC[C@@H]23)[C@@]2(C)C=CC(=O)C=C12`, the Potency entry was “inactive”.

In the case of `C=CCOC(C)=O`, the Potency entry is “inactive”.

`Cc1ccc(-c2c(Cl)nc(C#N)n2S(=O)(=O)N(C)C)cc1`: the Potency result was “inactive”.

As to `FC(F)OC(F)(F)C(F)Cl` (stereo not given), the Potency result was “inactive”.

For the origin of these results see PubChem BioAssay (Tox21).
